Laboratory results as given in PubChem BioAssay AID1159580 (chemical genetic matrix, 2015).
The campaign covered roughly 5,500 compounds. About 2,000 (36%) were called active. Another 18% or so got no clear call; they are omitted. This is one part of the list. Unmarked numbers belong to inactive results. Cut-off read from the data, not from the text of the source: active = normalized growth mostly below about 0.91 (no sharp cut-off); inconclusive = no clear call, values can overlap the other calls; inactive = mostly above about 0.92.

Test: chemical genetic growth profiling, strain panel (AID 1159580);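 note: tested at 20 µM; growth read once vehicle control cultures reached saturation at 30 °C; 1 = growth at the plate median or of vehicle wells; lower values mean less growth of the strain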
Settings: S. cerevisiae deletion strains, growth OD
[1] = locus YHR030C, strain SLT2, stronger effect = lower value
[2] = locus YHR079C, strain IRE1, stronger effect = lower value
[3] = locus YJL095W, strain BCK1, stronger effect = lower value
[4] = locus YJR066W, strain TOR1, stronger effect = lower value
[5] = locus YLR113W, strain HOG1, stronger effect = lower value
[6] = locus YNL183C, strain NPR1, stronger effect = lower value
[7] = locus YOR231W, strain MKK1, stronger effect = lower value
[8] = locus YPL256C, strain CLN2, stronger effect = lower value

Compound | normalized growth [1] | normalized growth [2] | normalized growth [3] | normalized growth [4] | normalized growth [5] | normalized growth [6] | normalized growth [7] | normalized growth [8]
CCc1oc2ccccc2c1C(=O)c1cc(Br)c(O)c(Br)c1 | 0.0985 (active) | 0.111 (active) | 0.101 (active) | 0.00147 (active) | 0.124 (active) | 0.06 (active) | 0.105 (active) | 0.13 (active)
O=C(O)c1ccccc1-c1c2cc(I)c(=O)c(I)c-2oc2c(I)c(O)c(I)cc12 | 0.991 | 1 | 0.992 | 0.903 | 0.942 | 0.93 | 1.02 | 1.01
